According to the supplement of paper PMC9262897, “Low-cost anti-mycobacterial drug discovery using engineered E. coli” (Nature Communications, 2022):
Where a name gives a salt, the structure may show the parent alone. ± gives the standard deviation of the averaged measurements.

How the values were obtained:
Assay in all cases: growth (OD600 after 10 h); higher = more growth (less inhibition)
[1] = tested on: E. coli TESEC Alr+ wild-type control; conditions: compound 0.1 mM; raw OD600 reference: median of DMSO wells 0.241, cell-free background 0.041
Method: (§1)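 TESEC Mtb Alr E. coli, or the Alr+ wild-type control, in 384-well plates with Prestwick library compounds at 0.1 mM and 1% DMSO, across arabinose induction levels of 1E3 to 1E7 nM. Growth is read as OD600 after 10 h at 37 °C in triplicate biological replicates.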

E. coli TESEC Mtb Alr [2] = conditions: compound 0.1 mM
Method: as §1

E. coli TESEC Mtb Asd = conditions: compound 0.1 mM
Method: (§2)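 TESEC E. coli strains in which the native enzyme is deleted and replaced by arabinose-inducible Mtb Asd, DapB, CysH or TrpD, each grown in its selective medium. Strains were screened against the Prestwick library at 0.1 mM and 1% DMSO in 384-well format at low and high arabinose induction. Growth is read as OD600 after 10 h in triplicate.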

E. coli TESEC Mtb DapB = conditions: compound 0.1 mM
Method: as §2

[3] = tested on: E. coli TESEC Alr+ wild-type control; conditions: compound 0.1 mM; raw OD600 reference: median of DMSO wells 0.49, cell-free background 0.052
Method: (§3)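 TESEC Mtb Alr E. coli (ΔaraC ΔtolC ΔentC Δalr ΔdadX, arabinose-inducible Mtb Alr) or the Alr+ wild-type control strain, grown in defined M9-fructose medium without D-alanine in 96-well plates with Prestwick library compounds at 0.1 mM and 1% DMSO. Low Alr induction is 0.1 µM arabinose and high induction is 10 mM arabinose.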

E. coli TESEC Mtb Alr [4] = conditions: compound 0.1 mM; remark: listed apart in the source
Method: as §3

[5] = arabinose 1000 nM, raw OD600 reference: median of DMSO wells 0.294, cell-free background 0.041
[6] = arabinose 10000 nM, raw OD600 reference: median of DMSO wells 0.264, cell-free background 0.041
[7] = arabinose 100000 nM, raw OD600 reference: median of DMSO wells 0.201, cell-free background 0.041
[8] = arabinose 1000000 nM, raw OD600 reference: median of DMSO wells 0.193, cell-free background 0.041
[9] = arabinose 10000000 nM, raw OD600 reference: median of DMSO wells 0.146, cell-free background 0.041
[10] = arabinose induction (level): High, raw OD600 reference: median of DMSO wells 0.331, cell-free background 0.041
[11] = arabinose induction (level): Low, raw OD600 reference: median of DMSO wells 0.417, cell-free background 0.041
[12] = arabinose induction (level): High, raw OD600 reference: median of DMSO wells […], cell-free background 0.041
[13] = arabinose induction (level): Low, raw OD600 reference: median of DMSO wells 0.227, cell-free background 0.041
[14] = arabinose 100 nM, raw OD600 reference: median of DMSO wells 0.413, cell-free background 0.052
[15] = arabinose 10000000 nM, raw OD600 reference: median of DMSO wells […], cell-free background 0.052

Compound | growth [1] | growth (E. coli TESEC Mtb Alr [2]; [5]) | growth (E. coli TESEC Mtb Alr [2]; [6]) | growth (E. coli TESEC Mtb Alr [2]; [7]) | growth (E. coli TESEC Mtb Alr [2]; [8]) | growth (E. coli TESEC Mtb Alr [2]; [9]) | growth (E. coli TESEC Mtb Asd; [10]) | growth (E. coli TESEC Mtb Asd; [11]) | growth (E. coli TESEC Mtb DapB; [12]) | growth (E. coli TESEC Mtb DapB; [13]) | growth [3] | growth (E. coli TESEC Mtb Alr [4]; [14]) | growth (E. coli TESEC Mtb Alr [4]; [15])
CC(=O)O[C@]1(C(C)=O)CC[C@H]2[C@@H]3C=C(C)C4=CC(=O)CC[C@]4(C)[C@H]3CC[C@@]21C [Megestrol acetate] | 0.206 ± 0.022 | 0.285 ± 0.024 | 0.266 ± 0.013 | 0.16 ± 0.003 | 0.164 ± 0.0052 | 0.163 ± 0.016 | 0.441 ± 0.041 | 0.46 ± 0.026 | 0.2058 ± 0.0013 | 0.248 ± 0.034 | 0.212 ± 0.22 | 0.291 ± 0.12 | 0.302 ± 0.041
C[C@H](N[C@@H](CCc1ccccc1)C(=O)O)C(=O)N1CCC[C@H]1C(=O)O [Enalaprilat dihydrate] | 0.228 ± 0.0039 | 0.2913 ± 0.0017 | 0.285 ± 0.011 | 0.198 ± 0.019 | 0.208 ± 0.01 | 0.1379 ± 0.0012 | 0.259 ± 0.063 | 0.31 ± 0.094 | 0.21 ± 0.013 | 0.216 ± 0.022 | 0.638 ± 0.025 | 0.411 ± 0.011 | 0.308 ± 0.022
Oc1ccc(C2CNCCc3c2cc(O)c(O)c3Cl)cc1 (configuration not stated) [Fenoldopam] | 0.0924 ± 0.0031 | 0.0795 ± 0.0009 | 0.0538 ± 0.0026 | 0.0873 ± 0.0018 | 0.0562 ± 0.0034 | 0.086 ± 0.0096 | 0.113 ± 0.0085 | 0.126 ± 0.017 | 0.149 ± 0.035 | 0.135 ± 0.029 | 0.355 ± 0.023 | 0.104 ± 0.048 | 0.0738 ± 0.006
OCCN1CCN(CCCN2c3ccccc3C=Cc3ccccc32)CC1 [Opipramol dihydrochloride] | 0.142 ± 0.003 | 0.271 ± 0.023 | 0.245 ± 0.0065 | 0.179 ± 0.0079 | 0.0873 ± 0.0083 | 0.137 ± 0.003 | 0.16 ± 0.019 | 0.276 ± 0.024 | 0.199 ± 0.027 | 0.218 ± 0.04 | 0.464 ± 0.013 | 0.407 ± 0.006 | 0.298 ± 0.0042
CCN[C@H]1CN(CCCOC)S(=O)(=O)c2sc(S(N)(=O)=O)cc21 [Brinzolamide] | 0.248 ± 0.012 | 0.282 ± 0.017 | 0.261 ± 0.0091 | 0.219 ± 0.03 | 0.182 ± 0.0056 | 0.135 ± 0.0031 | 0.259 ± 0.085 | 0.385 ± 0.11 | 0.202 ± 0.013 | 0.215 ± 0.011 | 0.579 ± 0.098 | 0.405 ± 0.0097 | 0.3104 ± 0.0022
CCOc1ccc2c(c1)C(C)=CC(C)(C)N2 [Ethoxyquin] | 0.183 ± 0.0075 | 0.283 ± 0.015 | 0.249 ± 0.007 | 0.192 ± 0.017 | 0.118 ± 0.0015 | 0.227 ± 0.067 | 0.353 ± 0.083 | 0.305 ± 0.042 | 0.196 ± 0.0042 | 0.205 ± 0.024 | 0.3809 ± 0.0031 | 0.408 ± 0.0097 | 0.167 ± 0.068
COC(=O)Nc1nc2cc(C(=O)c3cccs3)ccc2[nH]1 [Nocodazole] | 0.251 ± 0.0038 | 0.292 ± 0.018 | 0.269 ± 0.0045 | 0.211 ± 0.0085 | 0.185 ± 0.0053 | 0.142 ± 0.0038 | 0.345 ± 0.023 | 0.415 ± 0.034 | 0.186 ± 0.0079 | 0.215 ± 0.044 | 0.465 ± 0.044 | 0.419 ± 0.0079 | 0.382 ± 0.044
CC(C(=O)O)c1ccc(-c2ccccc2)c(F)c1 (configuration not stated) [Flurbiprofen] | 0.188 ± 0.0069 | 0.239 ± 0.014 | 0.23 ± 0.0069 | 0.168 ± 0.0089 | 0.161 ± 0.0092 | 0.1346 ± 0.00075 | 0.366 ± 0.076 | 0.238 ± 0.056 | 0.208 ± 0.0072 | 0.188 ± 0.023 | 0.486 ± 0.025 | 0.387 ± 0.021 | 0.286 ± 0.014
COc1cc(N)c(Cl)cc1C(=O)NC1CCN(Cc2ccccc2)CC1 [Clebopride maleate] | 0.19 ± 0.002 | 0.263 ± 0.0076 | 0.24 ± 0.005 | 0.171 ± 0.016 | 0.132 ± 0.0034 | 0.129 ± 0.0055 | 0.163 ± 0.016 | 0.277 ± 0.036 | 0.2 ± 0.011 | 0.223 ± 0.031 | 0.474 ± 0.027 | 0.397 ± 0.0065 | 0.314 ± 0.016
CS(=O)(=O)c1ccc([C@@H](O)[C@@H](CF)NC(=O)C(Cl)Cl)cc1 [Florfenicol] | 0.0412 ± 0.0009 | 0.0406 ± 0.00059 | 0.0395 ± 0.0002 | 0.04123 ± 0.0004 | 0.03917 ± 0.00012 | 0.0409 ± 0.00017 | 0.054 ± 0.0047 | 0.0538 ± 0.0014 | 0.0485 ± 0.0014 | 0.0488 ± 0.001 | 0.05113 ± 0.00023 | 0.05607 ± 0.00047 | 0.0524 ± 0.0018
Cn1c(=O)c2c(ncn2C)n(C)c1=O [Caffeine] | 0.233 ± 0.0046 | 0.28 ± 0.0091 | 0.277 ± 0.0046 | 0.2 ± 0.016 | 0.215 ± 0.0057 | 0.14 ± 0.0044 | 0.304 ± 0.065 | 0.352 ± 0.11 | 0.192 ± 0.01 | 0.228 ± 0.044 | 0.617 ± 0.065 | 0.412 ± 0.0085 | 0.369 ± 0.006
CN1CCN(c2c(F)cc3c(=O)c(C(=O)O)cn4c3c2SCC4)CC1 [Rufloxacin] | 0.04323 ± 0.00015 | 0.0429 ± 0.001 | 0.03973 ± 0.00031 | 0.04207 ± 0.00031 | 0.03957 ± 0.00025 | 0.0429 ± 0.0015 | 0.04973 ± 0.00045 | 0.0499 ± 0.0012 | 0.0507 ± 0.00094 | 0.0509 ± 0.0014 | 0.0549 ± 0.00072 | 0.0582 ± 0.0019 | 0.05197 ± 0.00051
C=CCOC(Cn1ccnc1)c1ccc(Cl)cc1Cl (configuration not stated) [Enilconazole] | 0.0491 ± 0.0028 | 0.0495 ± 0.0068 | 0.0424 ± 0.00087 | 0.0459 ± 0.0018 | 0.043 ± 0.0011 | 0.0488 ± 0.0025 | 0.0691 ± 0.01 | 0.0619 ± 0.0052 | 0.0767 ± 0.0029 | 0.0764 ± 0.0069 | 0.11 ± 0.01 | 0.193 ± 0.0082 | 0.0627 ± 0.0022
CCN(CC)C(=O)/C(C#N)=C/c1cc(O)c(O)c([N+](=O)[O-])c1 [Entacapone] | 0.0523 ± 0.00059 | 0.0552 ± 0.0036 | 0.0571 ± 0.00062 | 0.0534 ± 0.0015 | 0.0544 ± 0.00092 | 0.0482 ± 0.00026 | 0.142 ± 0.005 | 0.149 ± 0.029 | 0.138 ± 0.007 | 0.172 ± 0.0056 | 0.144 ± 0.02 | 0.195 ± 0.011 | 0.0695 ± 0.0028
